From PubChem BioAssay AID651812 (National Center for Advancing Translational Sciences (NCATS), 2012)
The campaign covered roughly 2,100 compounds. About 650 (31%) were called active. Roughly 16% stayed inconclusive and do not appear here. The list shows a part of the results. Unmarked numbers belong to inactive results. Calls come from the whole dose curve; as a rule, active = well fitted inhibition curve with a large enough effect; inconclusive = small, poorly fitted or top-dose-only effect; inactive = flat fitted curve, though single readings scatter.

Assay: qHTS for inhibitors of Vif-A3G interactions: Cherry picks; note: nearly all actives have a fitted effect of over 80% in size; for activity, negative = fluorescence increase: % of control where 0% means no effect
Conditions: HeLa A3G-eYFP + Vif (tagged APOBEC3G with the HIV-1 protein that degrades it), 24 h; Potency: eYFP fluorescence increase; series mostly up to 36.9 µM; activity, negative = fluorescence increase: at the top concentration
Procedure, shortened: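 HeLa cells stably expressing A3G-eYFP and Vif, cultured overnight then exposed to compounds at several concentrations for 24 hours at 37 C, 5% CO2; cellular yellow fluorescence (488 nm ex, 500-530 nm em) imaged on Acumen, MG132 positive control.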
Potency is the fitted concentration of half-maximal effect.

Row | SMILES | activity, negative = fluorescence increase | Potency
1 | COc1ccc(C(=S)N2CCN(c3cccc(Cl)c3)CC2)c(OC)c1 | 0.538% | 
2 | CCn1c(=O)c2cc(C(=O)NCCCOC)sc2c2ccccc21 | -7.54% | 
3 | Cc1cc2c(cc(C(=O)OCC(=O)NCc3cccs3)n2C(C)C)o1 | -9.64% | 
4 | O=S(=O)(Nc1cc(Sc2ncn[nH]2)c(O)c2ccccc12)c1ccccc1 | -17.9% | 
5 | c1ccc(-c2cnn3c(-c4ccccc4)c(-c4ccccc4)nc3n2)cc1 |  | 3.66 µM (active)
6 | CCOc1ccc2nc(N3C(=O)/C(=C/c4ccc(Cl)cc4)NC3=S)sc2c1 |  | 11.6 µM (active)
7 | O=C1c2ccccc2C(=O)c2cc(N3CCCCC3)ccc21 |  | 7.9 µM (active)
8 | Cc1ccc(-c2nc3ccccc3o2)cc1NC(=S)NC(=O)/C=C/c1ccco1 | -14.8% | 
9 | N#Cc1c(C(F)(F)F)cc(-c2cccs2)nc1SCC(=O)Nc1cccc(C(F)(F)F)c1 |  | 18.4 µM (active)
10 | CCOc1ccc(Br)cc1C(=O)Nc1ccc(C(=O)NCC(C)C)cc1 |  | 6.51 µM (active)
11 | CN(C)c1ccc(/C=C2\Oc3ccc(C#Cc4cccc(N)c4)cc3C2=O)cc1 |  | 14 µM (active)
12 | COC(=O)[C@@H]1Cc2c([nH]c3ccccc23)C(C)(C)N1C(=O)CCl | -4.24% | 
13 | CCCOc1ccc2cc(C(=O)NCc3ccccc3)c(=O)oc2c1 | -0.451% [at 46.1 µM] | 
14 | CCN(CC)c1ccc(/C=C(/C#N)c2nc3ccccc3[nH]2)c(OC(C)C)c1 |  | 0.58 µM (active)
15 | CCc1ccc2c(c1)NC(=O)C2(C)Cc1ccccc1Cl (stereo unspecified) | -1.62% | 
16 | CCOC(=O)c1c(C)nc2sc(C(=O)Nc3ccc(OC)cc3)c(N)c2c1-c1ccc(OC)cc1 | 4.85% | 
17 | Cc1nc(NC(=O)/C=C/c2ccco2)sc1C | -4.83% | 
18 | CN1/C(=C\C=C2/SC(=S)NC2=O)C(C)(C)c2ccccc21 |  | 2.5 µM (active)
19 | CC(C)n1c(O)c(N=Nc2ccc(Cl)nn2)c2ccccc21 |  | 16.4 µM (active)
20 | COc1ccc(Cn2c(C)nc3c(c2=O)c2nc4ccccc4nc2n3Cc2ccco2)cc1 |  | 5.8 µM (active)
21 | CCOc1ccccc1Oc1nc(C)nc2c1oc1ccccc12 | -1.4% [at 46.1 µM] | 
22 | COc1ccc(COc2cc(-c3cccc(OC)c3)nc3ccc(NC(=O)C(C)C)cc23)cc1 | -2.87% | 
23 | Nc1c(C(=O)N/N=C/c2ccc(F)cc2)oc2nc(-c3ccccc3)cc(-c3ccco3)c12 |  | 12.5 µM (active)
24 | CC(C)OC(=O)c1c2c(n3ccccc13)C(=O)c1ccccc1C2=O |  | 10.3 µM (active)
25 | COc1ccc(NC(=O)c2cc(-c3ccccc3OC)on2)cc1 | 0.515% | 
26 | CCN(CC)c1ccc2cc(-c3nc(-c4ccc(Cl)cc4Cl)cs3)c(=O)oc2c1 |  | 2.91 µM (active)

Row | SMILES | activity, negative = fluorescence increase | Potency
27 | N#CCC(=O)N/N=C/c1ccc(N2N=C(c3ccccc3)CC2c2ccccc2)cc1 (stereo unspecified) |  | 20.6 µM (active)
28 | O=C1c2cccc3c(N4CCCCC4)ccc(c23)C(=O)N1CCO |  | 17.7 µM (active)
29 | CC1=CN2C(=N)/C(=C/c3ccc([N+](=O)[O-])o3)C(=O)N=C2S1 |  | 9.94 µM (active)
30 | COc1cc(C2Nc3ccc4ncccc4c3C3=C2C(=O)CCC3)cc(OC)c1O (stereo unspecified) | 3% | 
31 | COc1cc(-c2cc(NC=O)c3ncc(-c4ccc(C(C)=O)cc4)n3c2)cc(OC)c1OC | 0.567% | 
32 | CCOC(=O)c1ccc(N=Nc2c(C)c(C#N)c(O)[nH]c2=O)cc1 | -10.2% [at 46.1 µM] | 
33 | COc1cccc(/C=N/NC(=O)c2cc3c(OC)c(OC)ccc3[nH]2)c1OC | -7.13% | 
34 | Cn1nnnc1SCc1nc2scc(-c3ccc(Cl)cc3)c2c(=O)[nH]1 | -22.9% [at 46.1 µM] | 
35 | O=C(Cc1n[nH]c(=O)c2ccccc12)OCC(=O)c1ccc2c(c1)OCCO2 | -14.4% | 
36 | CCOC(=O)c1c(-c2ccc(C)cc2)csc1NC(=O)/C(C#N)=C/c1ccc(O)c(OC)c1 | -17.2% | 
37 | CN(C)c1ccc(/C=C/c2cc[n+](C)cc2)cc1 |  | 15.8 µM (active)
38 | CCCOc1ccc(C(=O)Nc2cccc(NC(=O)c3ccc(Cl)cc3Cl)c2)cc1 |  | 10.3 µM (active)
39 | O=C(Nc1ccc(Cl)cn1)c1cccc(S(=O)(=O)N2CCCCCC2)c1 | -4.99% | 
40 | O=C1CC(c2cc(F)ccc2F)c2cc3c(cc2N1)CCC3 (stereo unspecified) | -1.72% | 
41 | O=C(Cc1ccccc1)NCc1ccc(-n2cccc2)cc1 | -1.88% | 
42 | Fc1cccc(Cc2c(-c3ccco3)nc3ccc(Br)cn23)c1 | -9.28% | 
43 | CC(=O)c1cccc(-c2ccnc3c2CC(C(=O)Nc2ccc4c(c2)OCO4)O3)c1 (stereo unspecified) | -0.931% | 
44 | Cc1cc(/C=C/c2ccnc3ccccc23)ccc1N(C)C |  | 20.6 µM (active)
45 | CC(=O)Nc1ccc(CC(=O)NCCC(c2ccccc2)c2ccccc2)cc1 | -6.14% | 
46 | CCc1ccc(C(=O)NC(=S)Nc2ccc(N3CCOCC3)cc2)cc1 | 2.8% [at 46.1 µM] | 
47 | Cc1cc(C)n(-c2nnc3n2N=C(c2c[nH]c4ccccc24)CS3)n1 | -5.16% | 
48 | O=c1[nH]cnc2n[nH]nc12 | -24.1% [at 46.1 µM] | 
49 | COc1ccccc1N(C)S(=O)(=O)c1ccc(C(=O)OCC(=O)N2CCC2)cc1 | -5.51% | 
50 | Cc1cc(/C=C2\SC(=S)N(C)C2=O)c(C)n1-c1ccccc1O |  | 23.1 µM (active)
51 | COc1ccc(NC(=O)c2cccc3ccccc23)cc1 | -0.0498% | 
52 | Cc1ccc2nc(/C(C#N)=C/c3ccc(-c4ccc(F)cc4F)o3)[nH]c2c1 |  | 23.1 µM (active)

Row | SMILES | activity, negative = fluorescence increase | Potency
53 | CC(=O)Nc1ccc(-c2ccnc3c2CC(C(=O)NCc2ccccc2)O3)cc1 (stereo unspecified) | -8.78% | 
54 | N#CC1=C(N)Oc2cc(N)ccc2C1c1ccc(F)cc1F (stereo unspecified) |  | 18.4 µM (active)
55 | Cc1ccc(C=Nc2ccccc2C(N)=O)s1 | -5.29% | 
56 | O=C(O)c1cc(-c2ccc(/C=C3/SC(=S)N(Cc4ccccc4)C3=O)o2)ccc1Cl |  | 18.4 µM (active)
57 | O=C1NC(c2cccc(Cl)c2)Nc2ccccc21 (stereo unspecified) | -1% | 
58 | c1ccc2c(CCc3c[nH]c4ccccc34)ccnc2c1 |  | 23.1 µM (active)
59 | COc1cc(-c2noc(C)c2C#Cc2ccc(N)cc2)cc(OC)c1OC | -3.97% | 
60 | CC1(C)Cc2c(sc3ncnc(NNC(=S)NCc4ccccc4)c23)CO1 | -6.55% | 
61 | Nc1c(C(=O)Nc2nc3ccccc3s2)sc2nc(-c3cccs3)ccc12 |  | 18.4 µM (active)
62 | Cc1ccc(NC(=O)C(=Cc2ccc(C(=O)O)cc2)C(=O)Nc2ccc(C)cc2C)c(C)c1 | -3.15% | 
63 | CCOc1ccccc1Nc1nnc(-c2cc3cc(OC)ccc3oc2=O)s1 |  | 7.31 µM (active)
64 | CC(=O)c1cccc(NC(=S)N2c3ccccc3CC2C)c1 (stereo unspecified) | 0.849% | 
65 | COc1cccc(-c2cnc3c(NC=O)cc(-c4cc(OC)c(OC)c(OC)c4)cn23)c1 | -0.111% | 
66 | CCOc1ccccc1N1CC(c2nc3ccccc3n2Cc2c(C)cc(C)cc2C)CC1=O (stereo unspecified) | -1.13% [at 46.1 µM] | 
67 | CCOc1c(Cl)cc(/C=N/NC(N)=S)cc1OC | -10.8% [at 46.1 µM] | 
68 | CC1CC(C)CN(CC(=O)c2c[nH]c3ccccc23)C1 (stereo unspecified) |  | 18.4 µM (active)
69 | O=C1CC(c2ccccc2F)c2cc3c(cc2N1)CCC3 (stereo unspecified) | -7.87% | 
70 | N#Cc1ccc(-c2ccco2)nc1SCc1ccccc1 | -4.02% | 
71 | C(=Cc1c[nH]c2ccccc12)c1ccc2ccccc2n1 |  | 20.6 µM (active)
72 | O=C1/C(=C/c2ccc(N3CCCC3)cc2)NC(=S)N1C1CC1 |  | 3.66 µM (active)
73 | CCC(=Nc1ccccc1O)C1=C(O)CC(c2ccccc2)CC1=O (stereo unspecified) | -3.16% | 
74 | COc1cc(C(=O)NCCOc2cc(C)cc(C)c2)cc(OC)c1OC | -7.09% | 
75 | CCOC(=O)c1[nH]c(C)c(C(=O)Nc2ccccc2C)c1C | -1.23% | 
76 | Cc1cnc(NC(=O)CC(C)c2ccccc2)s1 (stereo unspecified) | 2.19% | 
77 | Cc1onc(-c2c(F)cccc2Cl)c1C(=O)O/N=C(\N)c1ccc([N+](=O)[O-])o1 | 3.83% | 
78 | COc1ccc(/C=N\NC(=O)c2cc3c(ccc4ccccc43)o2)cc1O | -0.0912% | 

Row | SMILES | activity, negative = fluorescence increase | Potency
79 | CN(C)c1ccc(/C=C/c2ccnc3ccc(I)cc23)cc1 |  | 5.17 µM (active)
80 | CCCCn1c(N)c(N(CC(C)C)C(=O)Cc2ccc(S(=O)(=O)N3CCOCC3)s2)c(=O)[nH]c1=O |  | 18.4 µM (active)
81 | O=C(NC(=S)Nc1c(Cl)cc(Cl)cc1Cl)c1ccccc1 | 7.49% [at 46.1 µM] | 
82 | CCOc1cc(Br)cc(/C=C2\SC(=Nc3ccccc3)NC2=O)c1O | -2.38% | 
83 | Cc1ccc2[nH]c(C(=O)NN=C3CCCCC3)c(-c3ccccc3)c2c1 | 0.458% | 
84 | CC1(C)COC(Cn2c3ccccc3c3ccccc32)O1 (stereo unspecified) | -5.66% | 
85 | c1ccc(C2CNCc3c2ccc2ccccc32)cc1 (stereo unspecified) | -2.66% | 
86 | COc1cc(/C=N/NC(=O)c2[nH]nc3c2CCc2ccccc2-3)ccc1O | -2.56% | 
87 | COc1cc(C2C3=C(COC3=O)Oc3cc4c(cc32)OCO4)ccc1OC(C)=O (stereo unspecified) | -0.554% | 
88 | COc1ccc(NC(=O)c2c(Cl)n(C)c3ccccc23)cc1 | -3.6% | 
89 | O=[N+]([O-])c1ccc(N/N=C/C=C/c2ccco2)cc1 |  | 16.4 µM (active)
90 | COc1cccc(C2=CC(c3cc(Br)ccc3F)n3nnnc3N2)c1 (stereo unspecified) | -2.71% [at 46.1 µM] | 
91 | CC(C)n1cc(/C=C2\NC(=O)N(c3cccc(Cl)c3)C2=O)c2ccccc21 | -21.4% | 
92 | CCN(CC)S(=O)(=O)c1cc([N+](=O)[O-])ccc1N=Nc1c(O)[nH]c2ccccc12 |  | 20.6 µM (active)
93 | COc1ccccc1C(=O)NC(=S)Nc1ccc(NC(=O)c2ccco2)cc1 | 0.442% | 
94 | CN1CCC(OC(=O)c2cc3cc(Cl)cc(Cl)c3oc2=O)CC1 | -0.249% | 
95 | CC1(C(=O)NCc2ccccc2)Cc2c(-c3cccc(C(N)=O)c3)ccnc2O1 (stereo unspecified) | -25.2% | 
96 | O=C(CCc1ccccc1)Nc1ccc(Cl)cn1 | -19.7% | 
97 | Cc1c(/C=N\NC(=O)c2cc3ccccc3o2)c2ccccc2n1C | -6.08% | 
98 | COc1ccc(NC(=O)CSc2nc3c(oc4ccccc43)c(=O)n2Cc2ccco2)cc1Cl |  | 14.6 µM (active)
99 | CCC(=O)NC(c1ccc(OC)cc1)c1c(O)ccc2ccccc12 (stereo unspecified) | -5.23% | 
100 | Cc1cccc2cc(C#N)c(SCC(=O)N3CC(=O)Nc4ccccc43)nc12 |  | 17.7 µM (active)
101 | COc1ccccc1Nc1cc2cc(Br)ccc2c(=O)[nH]1 | -6.94% | 
